By inhibition is commonly meant the drop in the measured response relative to a control, in per cent.

SMILES strings stand for the structures. Unmarked numbers belong to inactive results. Active and inactive are the calls of the source. Unless noted, no stated cut-off is given here; in the data, active means inhibition above about 44%; inactive means the rest.

A short description of assay [1]: StAR promoter reporter inhibitors, counter-screen for LRH-1 inverse agonist project, cell-based, luminescence, high throughput (AID 651611; in the data active means inhibition above about 28%). Conditions: StAR promoter luciferase reporter counterscreen, at 3.6 µM, stronger effect = higher value.
Assay [2] concerns the target Nuclear receptor subfamily 5 group A member 2 (Homo sapiens) (UniProt O00482). The experiment in a line: LRH-1 (NR5A2) inverse agonists, retest, confirmation, cell-based, luminescence (AID 651613; in the data active means inhibition above about 42%;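 further: HEK293T cells co-transfected with LRH-1 and StAR promoter luciferase reporter; 0% = vehicle wells and 100% = parental cells lacking receptor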). Conditions: cell-based LRH-1 luciferase reporter, inverse agonism; at 3.6 µM; stronger effect = higher value.
For assay [3], the target named is Steroidogenic factor 1 (Homo sapiens) (UniProt Q13285). Kind of assay: SF1 (NR5A1) inverse agonists, counter-screen for LRH-1 inverse agonist project, cell-based, luminescence, high throughput (AID 651614).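 Further: cells cotransfected with StAR promoter reporter and SF1 expression vector; 0% = vehicle on cells with receptor and 100% = vehicle on cells lacking receptor.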 Conditions: cell-based SF1 luciferase reporter, at 3.6 µM, stronger effect = higher value. (Counterscreens check selectivity or assay interference.)
Sequence of Steroidogenic factor 1 (Homo sapiens) (Q13285 whole entry, looked up, the tested form may be a part): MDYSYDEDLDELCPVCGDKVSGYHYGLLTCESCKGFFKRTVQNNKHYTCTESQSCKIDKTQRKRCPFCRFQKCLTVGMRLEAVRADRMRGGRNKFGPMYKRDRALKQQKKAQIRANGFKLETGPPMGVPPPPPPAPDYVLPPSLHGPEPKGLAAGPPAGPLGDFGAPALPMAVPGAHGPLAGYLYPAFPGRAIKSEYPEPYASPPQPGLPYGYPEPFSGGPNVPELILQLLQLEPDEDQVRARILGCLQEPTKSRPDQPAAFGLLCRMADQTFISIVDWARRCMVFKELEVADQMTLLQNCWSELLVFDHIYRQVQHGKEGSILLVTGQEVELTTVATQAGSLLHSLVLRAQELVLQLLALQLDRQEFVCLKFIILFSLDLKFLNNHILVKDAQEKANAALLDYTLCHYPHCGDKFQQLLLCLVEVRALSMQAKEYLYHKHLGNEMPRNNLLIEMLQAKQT
Assay [4] in a line: VP16 transactivation reporter inhibitors, counter-screen for LRH-1 inverse agonist project, cell-based, luminescence, high throughput (AID 651615; in the data active means inhibition above about 33%). Conditions: Gal4-VP16 luciferase reporter cells, at 3.6 µM, stronger effect = higher value.

Sequence of Nuclear receptor subfamily 5 group A member 2 (Homo sapiens) (O00482 whole entry, looked up): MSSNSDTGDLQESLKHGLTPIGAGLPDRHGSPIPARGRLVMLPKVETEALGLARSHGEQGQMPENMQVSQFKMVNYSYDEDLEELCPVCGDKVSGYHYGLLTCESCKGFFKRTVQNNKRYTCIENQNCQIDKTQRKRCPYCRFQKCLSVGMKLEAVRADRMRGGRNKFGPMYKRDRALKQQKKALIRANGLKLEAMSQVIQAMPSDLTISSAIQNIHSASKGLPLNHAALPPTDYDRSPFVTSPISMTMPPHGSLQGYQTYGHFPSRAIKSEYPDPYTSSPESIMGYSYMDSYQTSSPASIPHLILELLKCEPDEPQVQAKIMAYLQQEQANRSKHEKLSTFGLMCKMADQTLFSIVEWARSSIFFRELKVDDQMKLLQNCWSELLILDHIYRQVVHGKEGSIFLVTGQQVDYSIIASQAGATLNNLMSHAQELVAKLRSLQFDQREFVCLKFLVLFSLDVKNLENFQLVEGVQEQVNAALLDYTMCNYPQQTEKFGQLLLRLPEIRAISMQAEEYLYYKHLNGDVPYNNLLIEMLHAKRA

`CS(=O)(=O)N(CC(=O)N1CCN(Cc2ccc3c(c2)OCO3)CC1)Cc1ccc(Cl)cc1`: the inhibition was 12.5% in assay [1], 63% (active) in assay [2], 44.9% (active) in assay [3] and 36.9% (active) in assay [4].
Regarding `CC(=O)Nc1ccc(NC(=O)COC(=O)c2cc(S(=O)(=O)N3CCCC3)ccc2O)cc1`, the inhibition in assay [1] is 21%; in assay [2] it was 58.9% (active); in assay [3], 61.4% (active); in assay [4], -14.8%.
On to `CCC(=O)Nc1nnc(SCC(=O)NCCc2ccc(OC)c(OC)c2)s1`, for which the inhibition in assay [1] is 12.9%; in assay [2] it was 55.6% (active); in assay [3] it was 57.3% (active); in assay [4], -15.4%.
The corresponding values for `CC(=O)NC12CC3CC(C1)CC(C(=O)Nc1nc4ccc(S(C)(=O)=O)cc4s1)(C3)C2` are 11.2%, 50.8% (active), 45.2% (active) and -1.09%.
The corresponding values for `CC(=O)c1ccc(NC(=O)CN2C(=O)NC3(CCc4ccccc43)C2=O)cc1` (configuration not stated) are 12.2%, 61.5% (active), 49.3% (active) and -0.14%.
Taken in the same sequence, the figures for `CC(=O)Nc1ccc(NC(=O)CSc2nc3nc(-c4cccs4)cc(C(F)(F)F)c3c(=O)[nH]2)cc1` were 8.21%, 54.2% (active), 49.2% (active) and -4.54%.
For `COc1cc(-c2cnc3c(NC=O)cc(-c4ccccc4Cl)cn23)cc(OC)c1OC`, the inhibition in assay [1] is 64.9% (active); in assay [2], 45.6% (active); in assay [3], 62.6% (active); in assay [4], -21.3%.
As to `CCOC(=O)c1c(NC(=O)/C=C/C(=O)O)sc(C)c1-c1ccc(Cl)cc1`, the inhibition is 6.09% in assay [1], 59.2% (active) in assay [2], 48.9% (active) in assay [3] and 5.25% in assay [4].
Taken in the same sequence, the figures for `COC(=O)CC1(C(=O)OC)Oc2ccc(Br)cc2C(=O)N1c1cc(Cl)c(Cl)cc1Cl` (configuration not stated) were 12.1%, 58.5% (active), 48.2% (active) and 20.2%.
Taken in the same sequence, the figures for `COc1cc(CSc2nnnn2-c2ccc(C)cc2)cc(OC)c1OC` were 24.4%, 53.3% (active), 61.1% (active) and 44.8% (active).
Taken in the same sequence, the figures for `COc1ccc(CCNC(=O)CSc2nc3[nH]ncc3c(=O)n2-c2ccc(C)c(Cl)c2)cc1OC` were 13.2%, 61.3% (active), 56.5% (active) and -6.41%.
Take `CCOc1ccc(Cc2nnc(SCC(=O)Nc3ccc(C(C)=O)cc3)[nH]c2=O)cc1`: the inhibition in assay [1] is 1.5%; in assay [2], 52% (active); in assay [3], 40.9%; in assay [4], -7.62%.
With `CC(/C=C(\NC(=O)c1ccccc1)C(=O)N=Nc1c(O)[nH]c2ccc(C)cc12)=C\c1ccccc1`, the inhibition in assay [1] is 34.2% (active); in assay [2] it was 31.7%; in assay [3] it was 30.2%; in assay [4], 14.1%.
Taken in the same sequence, the figures for `CC1CCCC(C)N1C(=O)COC(=O)Cc1ccc(F)cc1` (configuration not stated) were -0.44%, 47.2% (active), 44.5% (active) and 3.23%.
The corresponding values for `CC(=O)c1ccsc1-c1c(C)cc2oc(=O)cc(-c3ccccc3)c2c1C` are 8.02%, 64.7% (active), 54.4% (active) and -0.37%.
Turning to `CC(=O)N1CCN(c2ccc(NC(=O)c3cccc([N+](=O)[O-])c3)cc2)CC1`, the inhibition in assay [1] is -1.56%; in assay [2], 53.6% (active); in assay [3] it was 49.6% (active); in assay [4], -19.9%.
Turning to `CCn1c(=S)sc2c(=O)n(CC(=O)Nc3ccc(Cl)cc3)c(C)nc21`, the inhibition was 6.76% in assay [1], 55.2% (active) in assay [2], 46.7% (active) in assay [3] and 19.1% in assay [4].
As for `O=C(Nc1ccc2oc(-c3cccnc3)nc2c1)c1ccc([N+](=O)[O-])o1`, the inhibition in assay [1] was 8.01%; in assay [2] it was 58.1% (active); in assay [3], 62.5% (active); in assay [4], -5.53%.
The corresponding values for `O=C(NCc1cccnc1)c1ccc(NC(=O)c2ccc(Br)cc2)cc1` are 70.9% (active), 75.9% (active), 91.9% (active) and 18.5%.
The corresponding values for `COc1cc2c(cc1OC)CN(C(=O)c1ccc([N+](=O)[O-])o1)CC2` are 12.4%, 65.1% (active), 64.4% (active) and 7.13%.
Taken in the same sequence, the figures for `Cc1ccc(NC(=O)c2ccc([N+](=O)[O-])o2)cc1S(=O)(=O)N1CCOCC1` were 17.7%, 58.5% (active), 58.8% (active) and -4.03%.
For `Oc1c(Cl)cc(CN2CCOCC2)c2cccnc12`, the inhibition was 4.86% in assay [1], 18.4% in assay [2], 6.83% in assay [3] and -5.55% in assay [4].
Take `O=C(COc1ccc2c3c(c(=O)oc2c1)CCCC3)NCCN1CCOCC1`: the inhibition in assay [1] is 0.51%; in assay [2], 41.4% (active); in assay [3], 23.5%; in assay [4], -1.02%.
With `COc1ccc(-c2nnc(NC(=O)c3ccc([N+](=O)[O-])o3)o2)c(OC)c1`, the inhibition in assay [1] is 15.5%; in assay [2], 63.4% (active); in assay [3], 57% (active); in assay [4], 10.2%.
The corresponding values for `Cc1nnc(SCC(=O)Nc2ccc(Br)cc2)n(N)c1=O` are 6.5%, 44.3% (active), 32.1% and -5.1%.
Taken in the same sequence, the figures for `COc1ccc(C2=Nn3c(nnc3-c3ccccc3OC)SC2)cc1OC` were 52.6% (active), 58.7% (active), 64% (active) and 11.1%.
Taken in the same sequence, the figures for `C=CCOc1ccccc1CN(C(=O)CCl)c1ccc2c(c1)OCO2` were 7.87%, 68.8% (active), 53.5% (active) and -54.5%.
For the compound `COc1cc(NCCCCCCN)c2ncccc2c1OC`, the inhibition in assay [1] was 22.3%; in assay [2], 49% (active); in assay [3], 43.6% (active); in assay [4], -3%.
Taken in the same sequence, the figures for `CCOc1ccc(CCNC(=O)COC(=O)c2nc3nc(C)cc(C)n3n2)cc1OCC` were 9.65%, 48.8% (active), 38.2% and -0.98%.
Taken in the same sequence, the figures for `c1ccc(C2=Nn3c(nnc3-c3n[nH]c4c3CCC4)SC2)cc1` were 47.6% (active), 50.8% (active), 40.7% and -147%.
Taken in the same sequence, the figures for `O=C(CCl)N(c1ccc(Cl)cc1)c1c[nH]c2ccccc12` were 25.4%, 67.1% (active), 58% (active) and 30.4%.
Turning to `CCc1cccc2sc(N3CCN(C(=O)c4ccc([N+](=O)[O-])o4)CC3)nc12`, the inhibition in assay [1] is 3.02%; in assay [2] it was 57.7% (active); in assay [3], 52.5% (active); in assay [4], 17.4%.
The corresponding values for `Nc1cccc(OCCCCCOc2cccc(N)c2)c1` are -18.2%, 41.7% (active), 54% (active) and -5%.
Take `CN(C)CCNC(=O)c1cccc2nc3cccc(F)c3nc12`: the inhibition in assay [1] is 63.9% (active); in assay [2] it was 81.5% (active); in assay [3], 72.1% (active); in assay [4], 55% (active).
The corresponding values for `Oc1[nH]c2ccccc2c1N=NC(=S)N1CCOCC1` are 74.8% (active), 78.3% (active), 80% (active) and 55.2% (active).
Taken in the same sequence, the figures for `CCc1cc(=O)[nH]c(SCC(=O)Nc2ccc3c(c2)OCCO3)n1` were 4.24%, 40.6%, 45.7% (active) and 0.13%.
Taken in the same sequence, the figures for `CC1CCC2(CC1)NC(=O)N(CC(=O)Nc1ccc3c(c1)CCC3)C2=O` (configuration not stated) were 39.1% (active), 49.1% (active), 48.9% (active) and 12.8%.
On to `O=C(c1ccc([N+](=O)[O-])o1)N1CCN(c2nc3c(Cl)cccc3s2)CC1`, for which the inhibition in assay [1] was 10.8%; in assay [2], 64.6% (active); in assay [3] it was 61.3% (active); in assay [4] it was 3.24%.
Taken in the same sequence, the figures for `Cn1c(=O)oc2cc(NC(=O)CCl)ccc21` were 51.8% (active), 61.6% (active), 71.3% (active) and -65.2%.
Taken in the same sequence, the figures for `COc1ccc(C2=Nn3c(nnc3-c3ccccc3OC)SC2)cc1OCC1CC1` were 49.1% (active), 60.4% (active), 62.8% (active) and 24.6%.
The corresponding values for `O=C(CSc1nc2ccccc2c(=O)n1-c1ccc(F)cc1)Nc1ccc(N2CCOCC2)cc1` are 2.2%, 29.5%, 25.7% and 6.2%.
Regarding `Cc1ccc(NC(=O)CSc2nnc(CNC(=O)c3ccco3)n2C)c(C)c1`, the inhibition was 6.66% in assay [1], 58.5% (active) in assay [2], 51.4% (active) in assay [3] and -7.24% in assay [4].
The corresponding values for `Nc1ccc(Oc2ccc(Cl)cc2)cc1` are 1.47%, 35.2%, 31% and -7.96%.
Taken in the same sequence, the figures for `COc1ccc(NC(=O)COC(=O)CNC(=O)c2cc(OC)c(OC)c(OC)c2)cc1` were 8.08%, 42.9% (active), 50.5% (active) and -7.21%.
As to `CN1C=C/C(=C\c2cc[n+](C)c3ccccc23)c2ccccc21`, the inhibition in assay [1] is 28.6% (active); in assay [2], 108% (active); in assay [3] it was 46.8% (active); in assay [4] it was 81.4% (active).
The corresponding values for `Cc1cccc(NC(=O)COC(=O)Cc2cccs2)c1C` are 0.39%, 53.8% (active), 46.9% (active) and 14.1%.
On to `CC(C)C(=O)N1CCN(c2ccc(NC(=O)c3ccc([N+](=O)[O-])o3)cc2)CC1`, for which the inhibition in assay [1] is 8.38%; in assay [2], 59.5% (active); in assay [3] it was 60.5% (active); in assay [4], -4.74%.
The corresponding values for `COC(=O)c1cc2occc2n1CC(=O)Nc1ccc(C)cc1C` are 13.8%, 66.8% (active), 51.6% (active) and 1.15%.
Regarding `CCN(CC)c1nc(-c2ccccn2)nc(-c2ccccc2)c1C#N`, the inhibition is 11.5% in assay [1], 53.4% (active) in assay [2], 55.7% (active) in assay [3] and 13.6% in assay [4].
Regarding `O=C(Nc1cccc([N+](=O)[O-])c1)c1ccc([N+](=O)[O-])o1`, the inhibition in assay [1] was 24%; in assay [2], 64.7% (active); in assay [3], 70.5% (active); in assay [4] it was -20.3%.
On to `O=[N+]([O-])c1cnccc1Nc1ccccc1`, for which the inhibition is 7.45% in assay [1], 62% (active) in assay [2], 58.9% (active) in assay [3] and 1.98% in assay [4].
Taken in the same sequence, the figures for `Cn1cccc1C(=O)OCC(=O)NCCCc1ccccc1` were 3.25%, 54% (active), 44.4% (active) and -22%.
The corresponding values for `COc1ccc(CC(=O)Nc2ccncc2Cl)cc1` are 7.9%, 57.3% (active), 49.8% (active) and 43% (active).

Values taken from PubChem BioAssay.
